# Compound activity (PubChem)
# mHTT CaM bind: disrupts binding of mutant huntingtin to calmodulin. AID 1671202. inhibition, % at 15 µM. 190,000 tested, 3.6% active. AlphaScreen His-mHTT/GST-CaM binding, luminescence. P42858;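 also: 0% = both proteins with DMSO and 100% = one protein alone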
# Target sequence (P42858 whole entry, looked up, stated change not applied): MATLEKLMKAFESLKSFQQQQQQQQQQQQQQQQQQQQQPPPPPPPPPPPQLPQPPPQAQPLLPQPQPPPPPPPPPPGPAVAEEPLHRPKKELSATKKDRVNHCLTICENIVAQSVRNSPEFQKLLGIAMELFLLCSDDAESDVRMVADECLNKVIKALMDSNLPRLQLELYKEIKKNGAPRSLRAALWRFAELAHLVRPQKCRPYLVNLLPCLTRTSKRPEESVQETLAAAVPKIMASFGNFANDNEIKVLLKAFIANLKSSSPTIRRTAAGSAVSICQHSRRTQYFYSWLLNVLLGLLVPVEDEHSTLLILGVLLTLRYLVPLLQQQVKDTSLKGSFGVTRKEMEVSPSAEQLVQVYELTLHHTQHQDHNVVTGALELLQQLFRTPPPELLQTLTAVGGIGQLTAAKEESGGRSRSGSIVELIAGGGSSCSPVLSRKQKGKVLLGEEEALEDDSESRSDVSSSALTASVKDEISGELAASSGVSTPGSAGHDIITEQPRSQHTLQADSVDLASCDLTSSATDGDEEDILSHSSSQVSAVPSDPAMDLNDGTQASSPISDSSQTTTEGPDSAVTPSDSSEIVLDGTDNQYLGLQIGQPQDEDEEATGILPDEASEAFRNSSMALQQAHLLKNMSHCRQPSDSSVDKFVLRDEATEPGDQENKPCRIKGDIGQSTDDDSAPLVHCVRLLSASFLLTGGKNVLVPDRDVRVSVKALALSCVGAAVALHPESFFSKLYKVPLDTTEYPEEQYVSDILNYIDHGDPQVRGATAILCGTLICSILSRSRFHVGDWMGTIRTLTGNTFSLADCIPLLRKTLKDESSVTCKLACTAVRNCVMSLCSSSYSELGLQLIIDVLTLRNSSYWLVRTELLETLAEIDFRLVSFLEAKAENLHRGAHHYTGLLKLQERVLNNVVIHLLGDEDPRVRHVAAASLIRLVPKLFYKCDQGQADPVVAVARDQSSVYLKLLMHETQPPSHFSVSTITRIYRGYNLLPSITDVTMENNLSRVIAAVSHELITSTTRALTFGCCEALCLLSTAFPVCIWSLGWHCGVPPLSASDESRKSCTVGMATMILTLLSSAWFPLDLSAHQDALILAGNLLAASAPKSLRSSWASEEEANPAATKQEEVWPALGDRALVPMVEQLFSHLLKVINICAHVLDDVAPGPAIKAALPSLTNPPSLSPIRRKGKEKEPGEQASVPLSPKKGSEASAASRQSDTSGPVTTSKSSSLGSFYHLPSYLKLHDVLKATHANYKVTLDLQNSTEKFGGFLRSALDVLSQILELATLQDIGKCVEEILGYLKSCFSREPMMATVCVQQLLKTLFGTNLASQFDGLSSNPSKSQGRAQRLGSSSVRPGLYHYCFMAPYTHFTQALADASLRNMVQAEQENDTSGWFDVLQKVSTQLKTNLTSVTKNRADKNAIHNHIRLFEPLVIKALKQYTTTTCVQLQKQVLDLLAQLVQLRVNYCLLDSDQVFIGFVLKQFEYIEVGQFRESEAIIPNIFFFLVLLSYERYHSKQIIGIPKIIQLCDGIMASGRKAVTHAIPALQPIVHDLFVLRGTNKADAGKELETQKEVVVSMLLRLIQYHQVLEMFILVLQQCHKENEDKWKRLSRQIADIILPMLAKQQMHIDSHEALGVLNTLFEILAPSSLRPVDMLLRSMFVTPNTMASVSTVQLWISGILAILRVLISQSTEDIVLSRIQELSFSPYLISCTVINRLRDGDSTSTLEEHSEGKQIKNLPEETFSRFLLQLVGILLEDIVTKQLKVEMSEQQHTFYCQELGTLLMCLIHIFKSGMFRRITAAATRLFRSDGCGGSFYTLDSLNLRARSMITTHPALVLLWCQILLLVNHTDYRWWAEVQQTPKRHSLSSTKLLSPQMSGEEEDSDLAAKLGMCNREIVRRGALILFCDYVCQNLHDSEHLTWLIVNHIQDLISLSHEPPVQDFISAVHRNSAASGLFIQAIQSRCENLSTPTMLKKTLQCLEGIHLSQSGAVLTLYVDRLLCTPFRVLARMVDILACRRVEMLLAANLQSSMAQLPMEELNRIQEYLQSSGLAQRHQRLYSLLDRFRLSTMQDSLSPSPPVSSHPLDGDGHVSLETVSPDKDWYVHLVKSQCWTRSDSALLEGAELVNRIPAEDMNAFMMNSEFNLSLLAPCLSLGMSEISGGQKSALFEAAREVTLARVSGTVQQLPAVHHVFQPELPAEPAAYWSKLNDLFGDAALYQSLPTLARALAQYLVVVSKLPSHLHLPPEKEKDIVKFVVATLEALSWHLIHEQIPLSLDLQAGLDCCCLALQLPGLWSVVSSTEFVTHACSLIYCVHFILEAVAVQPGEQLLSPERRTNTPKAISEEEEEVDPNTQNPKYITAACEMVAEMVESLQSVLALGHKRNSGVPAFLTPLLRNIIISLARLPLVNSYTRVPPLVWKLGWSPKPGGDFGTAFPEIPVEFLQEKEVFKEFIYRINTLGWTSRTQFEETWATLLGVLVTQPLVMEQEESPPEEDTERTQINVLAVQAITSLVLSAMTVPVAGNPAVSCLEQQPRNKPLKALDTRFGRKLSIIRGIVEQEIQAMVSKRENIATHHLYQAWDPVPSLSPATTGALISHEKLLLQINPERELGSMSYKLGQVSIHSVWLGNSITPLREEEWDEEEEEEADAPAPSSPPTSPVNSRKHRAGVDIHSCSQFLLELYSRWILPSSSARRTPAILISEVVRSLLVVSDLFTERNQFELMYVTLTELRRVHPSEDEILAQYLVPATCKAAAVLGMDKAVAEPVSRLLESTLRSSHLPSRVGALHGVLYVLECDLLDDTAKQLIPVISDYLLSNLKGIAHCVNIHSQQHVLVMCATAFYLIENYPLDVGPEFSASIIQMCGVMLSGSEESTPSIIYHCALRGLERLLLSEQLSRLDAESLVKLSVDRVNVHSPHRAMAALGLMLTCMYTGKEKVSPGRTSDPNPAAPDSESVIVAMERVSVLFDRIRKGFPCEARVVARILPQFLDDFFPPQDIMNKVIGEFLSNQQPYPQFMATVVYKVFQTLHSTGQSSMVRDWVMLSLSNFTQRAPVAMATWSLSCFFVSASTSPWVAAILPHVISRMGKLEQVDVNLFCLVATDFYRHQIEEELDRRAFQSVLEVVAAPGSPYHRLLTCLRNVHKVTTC
# Pf apPOL block: Pf-apPOL DNA polymerase inhibition | Recombinant Pf-apPOL, molecular beacon fluorescence, 1.5 h | inhibition, % at 10 µM | 210,000 tested, 0.25% active | AID 1794808
# * marks the source's active call; other numbers are inactive results; i = inactive; · = not tested or not shown; ! = a repeat was not active. This is one part of a sample in which hits are shown more often than they occur. Rule as the data show it: active = inhibition above about 50%; inactive = the rest.
SMILES,mHTT CaM bind,Pf apPOL block
CNc1ncnc2c1C(c1cccc([N+](=O)[O-])c1)c1c(NC)ncnc1O2,13,75*
O=C(Nc1ccc(Cl)cc1)c1cc(S(=O)(=O)NC2CCCCCC2)ccc1F,22,78*
CC(=O)NC1CCCc2c1[nH]c1ccc(C)cc21 (stereo unspecified),5,99*
COc1ccc(-c2cc(C(=O)NC(C)C)nn2C)c(F)c1,-13,-4
Cc1cc(C)cc(NC(=O)C2CC(=O)N(CCc3c[nH]c4ccc(F)cc34)C2)c1 (stereo unspecified),24,1
COCCCNC(=O)C1CCCN(C(=O)c2cccc(C(F)(F)F)c2)C1 (stereo unspecified),28,1
CN1CCN(C(=O)C(NC(=O)c2ccc(Cl)cc2)C23CC4CC(CC(C4)C2)C3)CC1 (stereo unspecified),4,-1
NS(=O)(=O)c1ccc(C(=O)Nc2ccc(Nc3ccc(-n4cccn4)nn3)cc2)cc1,95*,-8
O=C(c1cccs1)N1CCN(C(c2ccccc2)c2ccccc2)CC1,·,-6
COc1cc(/C=C2/C(=O)N(c3cccc(Cl)c3)N=C2C)c([N+](=O)[O-])cc1OC,62*,1
CCNCc1nc2sc3c(c2c(=O)[nH]1)CCC(C)C3 (stereo unspecified),-4,-2
CN1C(=O)C2(CCN(S(=O)(=O)c3cccc(Cl)c3)C2)c2ccccc21 (stereo unspecified),10,-1
Cc1cc(C=NNc2ccc([N+](=O)[O-])cc2)c2c(C)ccc(C(C)C)cc1-2,·,-2
O=C(C1CCC1)N1CCCC(c2ccnc(Nc3ccccc3)n2)C1 (stereo unspecified),24,-2
CSc1ccccc1NC(=O)c1nnn(-c2nc3c(s2)CCCC3)c1C,-20,-1
COCCN=C1Nc2ccccc2NC12CCCN(C(=O)Cc1c[nH]c3ccccc13)C2 (stereo unspecified),33,-7
Cc1cc(C)n(-c2ccc(=O)n(CC(=O)N3CCN(c4ncccn4)CC3)n2)n1,-16,-3
Cc1cc([N+](=O)[O-])c(C)cc1-c1ccc(/C=C/c2cc(C(F)(F)F)[nH]c(=O)n2)o1,95*!,-2
Cc1ccc(C(=O)O)cc1-c1ccc(/C=C2/NC(=O)NC2=O)o1,15,0
CCN(CC)c1ccc(NS(=O)(=O)c2cccc3nsnc23)c(C)c1,54*,-4
CCN(CC)C(=O)CC(c1cc(OC)c(OC)c(OC)c1)c1c(OC)cc(OC)c2ccc(=O)oc12 (stereo unspecified),26,-3
CC(=O)Nc1ccc(NC(=O)CCc2c[nH]c3ccccc23)cc1,10,-9
O=C(Nc1ccc(S(=O)(=O)Nc2nccs2)cc1)c1ccco1,-20,-6
Cc1nnc(C)c2c(C)n(C(C)c3ccccc3)c(C)c12 (stereo unspecified),74*,7
CN(C)c1ccc(/C=C2\C(=O)Nc3ccc(Br)cc32)cc1,99*,-34
SMILES,mHTT CaM bind,Pf apPOL block
O=C(NCc1cccs1)C1CCN(S(=O)(=O)N2CCC3(CC2)OCCO3)CC1,-9,-11
COc1ccc(C2(C(=O)Nc3ccccc3[N+](=O)[O-])CCCC2)cc1OC,15,-14
Cc1ccc(N2C(=O)S/C(=C\c3ccc(O)cc3)C2=O)cc1,12,-3
COc1ccc(OC)c(S(=O)(=O)N2CCC3(C2)C(=O)Nc2ccccc23)c1 (stereo unspecified),99*,-4
CCOc1cc(C(Nc2cc(C)ccn2)c2ccc3cccnc3c2O)ccc1O (stereo unspecified),100*,-2
Brc1cccc(-c2noc(CSc3nccn3-c3ccccc3)n2)c1,63*,0
O=C(Nc1nc2c(s1)CN(C(=O)c1cc(C3CC3)on1)CC2)c1ccco1,-10,-2
O=C(Cc1cccc(F)c1)NCc1cccnc1-c1ccccc1,-12,-8
Cc1ccc(NC(=O)c2ccc(-c3nc4cccnc4n(C)c3=O)cc2)c(C)c1,-3,0
CCc1n[nH]c(CC)c1NC(=O)c1cccc(OC)c1,-8,2
NC(=O)c1cccc2c1NC(C(=O)O)C1CC=CC21 (stereo unspecified),71*,1
c1ccc(-c2nnc(-c3ccco3)c(-c3ccco3)n2)nc1,100*,·
CC1=C(C#N)C(c2cccc(F)c2)C2=C(CC(c3ccccc3)CC2=O)N1 (stereo unspecified),1,-7
Cc1ccc(-n2cc(C(=O)N3CCN(Cc4ccccc4)CC3)nn2)cc1C,1,1
CCC[C@H]1[C@@H](OC(=O)NCc2ccccc2Cl)CC[C@@]23CCCN2C(=O)CCC[C@@H]13,16,-3
O=C(O)c1cccc2c1NC(c1ccc(Br)cc1)C1CC=CC21 (stereo unspecified),66*,-2
CC(C)(C)n1nc2c(c1NC(=O)COc1ccc(Cl)cc1Cl)CSC2,13,-3
c1ccc(N2N=C3N(c4ccccc4)C2N3c2ccccc2)cc1,77*,·
O=C1NN(c2ccc(Cl)cc2)C(=O)/C1=C/c1cccc(Br)c1,95*,-5
O=C(c1ccc(Cl)c(Cl)c1)N1CCN(c2ccc([N+](=O)[O-])c3cccnc23)CC1,8,1
COc1cc2c(cc1OC)C(COc1ccc(F)cc1)N(C(=O)c1ccc(F)cc1)CC2 (stereo unspecified),57*,-10
Cc1ccsc1C=CNC(=O)Nc1ccc(C(C)C)cc1,·,-4
Cc1nn2c(=O)/c(=C/c3cccc(F)c3)sc2nc1=O,1,-1
CC1CCN(C(c2ccc(N(C)C)cc2)c2cc(C(C)(C)C)c(O)c(C(C)(C)C)c2)CC1 (stereo unspecified),66*,-7
O=C(NNC(=O)c1ccc(Cl)cc1)C(=O)NNC(=O)c1ccc(Cl)cc1,·,90*
SMILES,mHTT CaM bind,Pf apPOL block
CCCC1(CO)CCCN1C(=O)c1ccc2[nH]ccc2c1 (stereo unspecified),-1,-5
CCOc1cc(/C=C2\NC(=O)NC2=O)cc(Cl)c1OCc1ccccc1F,68*,-2
O=C(O)CC1c2ccccc2Oc2ccccc21,-6,-1
COc1ccccc1C1CC(c2ccc(I)cc2)Nc2ncnn21 (stereo unspecified),41,-8
COc1ccc(N2COc3ccc(Cl)cc3C2)cc1,73*,2
N#CC1=C(SCc2ccc(Cl)cc2)NC(=O)CC1c1ccccc1F (stereo unspecified),12,-14
O=C(Nc1ccc(Cl)c(Cl)c1)c1cc(S(=O)(=O)NC2CCCCC2)ccc1F,78*,-4
O=C(Nc1nnc(-c2cc(Cl)sc2Cl)o1)C1COc2ccccc2O1 (stereo unspecified),81*,-186
Cc1cc(C2CCCN2C(=O)c2nn(C)cc2Cl)on1 (stereo unspecified),-14,1
O=C(NCC(c1ccc(F)cc1)N1CCOCC1)C(=O)Nc1nc2ccccc2s1 (stereo unspecified),-9,-1
Cn1nc(C(=O)NCc2ccc(F)cc2)c2c1CCN(C(=O)c1ccco1)C2,18,-5
Cc1cc(C(=O)N2CCCC2c2ccc(Cl)cc2)no1 (stereo unspecified),-2,-6
COc1ccc(OC)c(-c2c(C)c3cc(OC)ccc3oc2=O)c1,-6,-4
Cn1nc(-c2nc(-c3ccccc3F)no2)c2c1CCN(C(=O)C1CCC1)C2,-1,-2
CC(C)(C)c1[nH]nc2c1C(c1ccccc1Br)C(C#N)=C(N)O2 (stereo unspecified),4,-1
O=C(c1ccco1)N1CCN(Cc2ccccc2[N+](=O)[O-])CC1,-3,-3
